The values that follow come from PubChem BioAssay AID1851 (National Center for Advancing Translational Sciences (NCATS), 2009).

For orientation: AC50 means the concentration at which the activity in the assay is half-maximal.

Hit rate of the full screen: of about 16,000 compounds, about 5,100 (32%) were called active. About 25% were inconclusive and are not listed. Calls come from the whole dose curve; as a rule, active = well fitted curve in the direction sought with a large enough effect; inconclusive = small, poorly fitted or top-dose-only effect, or effect the other way; inactive = no such curve, though single readings can be large or run the other way. This is one part of the list.
% is set by controls: 0 for no effect and ±100 for the full control effect.

Sequence of Cytochrome P450 3A4 (Homo sapiens) (P08684 whole entry, looked up): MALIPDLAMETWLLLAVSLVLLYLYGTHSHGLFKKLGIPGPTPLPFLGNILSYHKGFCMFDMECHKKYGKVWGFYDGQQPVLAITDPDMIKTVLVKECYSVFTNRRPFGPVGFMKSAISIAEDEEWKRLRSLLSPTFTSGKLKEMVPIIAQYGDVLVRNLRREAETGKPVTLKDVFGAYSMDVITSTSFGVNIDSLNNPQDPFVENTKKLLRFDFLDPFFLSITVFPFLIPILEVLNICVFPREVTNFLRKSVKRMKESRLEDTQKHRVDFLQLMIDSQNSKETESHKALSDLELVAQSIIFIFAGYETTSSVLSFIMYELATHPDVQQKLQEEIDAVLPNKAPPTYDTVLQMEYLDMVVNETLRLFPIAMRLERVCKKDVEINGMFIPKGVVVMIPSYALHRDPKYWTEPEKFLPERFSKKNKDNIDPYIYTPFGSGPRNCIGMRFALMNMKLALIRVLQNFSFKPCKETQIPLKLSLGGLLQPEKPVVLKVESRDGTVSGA

The assay addresses Cytochrome P450 3A4 (Homo sapiens) (UniProt P08684). Put plainly: Cytochrome panel assay with activity outcomes. To be noted: recombinant CYP, pro-luciferin dealkylation, luminescence, p450-cyp3a4; series mostly up to 57.1 µM; activity, negative = inhibition: at the top concentration.
As to `COc1cccc(CNc2ccc3nc(-c4ccc(N)cc4)c(OC)n3n2)c1`, the AC50 was 5.01 µM (active).
As for `CC(C)(C)NC(=O)CSc1nnc(Cc2ccc3c(c2)OCO3)n1C1CCCCC1`, the AC50 is 0.447 µM (active).
Take `O=C(NCC(c1cccnc1)N1CCOCC1)Nc1ccccc1` (stereo not given): the AC50 is 14.1 µM (active).
Take `Cc1cc(C)c(C(N)=O)c(NC(=O)Nc2ccccc2)n1`: the AC50 entry is “inactive”.
As to `O=C(N/N=C/c1ccc2cccc(OCc3ccccc3)c2n1)c1ccc(Br)cc1`, the activity, negative = inhibition was -19% [at 2.29 µM] (inactive).
As to `COc1cccc(NC(=O)c2oc3ccccc3c2NC(C)=O)c1`, the AC50 is 11.2 µM (active).
In the case of `O=Nc1c(O)n(Cc2ccc(Cl)cc2)c2ccccc12`, the AC50 was 17.8 µM (active).
As to `O=C(NCc1ccco1)c1cc(C(=O)C2CC2)c[nH]1`, the “activity, negative = inhibition” value is 2.35% (inactive).
Consider `Cc1cc(C)n(-c2nc(NCC(C)O)c3c4c(sc3n2)COC(C)(C)C4)n1` (stereo not given), for which the activity, negative = inhibition is -17.9% [at 11.4 µM] (inactive).
With `O=C(NCC1CCCO1)C(c1cccnc1)N(C(=O)Cc1cccs1)c1ccccc1` (stereo not given), the AC50 was 3.98 µM (active).
With `Cn1c(CNS(=O)(=O)c2ccc(F)cc2)n[nH]c1=S`, the “activity, negative = inhibition” value was -10.2% (inactive).
For `CC1(C)CCC(NC(=O)[C@H](N)CCC(=O)O)CC1`, the “activity, negative = inhibition” value is -1.71% (inactive).
Turning to `CCN(CC)CCNC(=O)Cn1nc(-c2ccc(C)cc2)ccc1=O`, the “activity, negative = inhibition” value is -12.6% (inactive).
Take `COc1cccc(-c2cncnc2Nc2ccc(F)cc2)c1`: the AC50 is 0.794 µM (active).
As for `COCCNc1cc(-c2ccccc2C)ncn1`, the “activity, negative = inhibition” value is -2.95% (inactive).
On the same count and under the same terms, as for `CCNc1nc(NCC)nc(ON=C(C)C)n1`, the figure is -10.1% (inactive).
For `C[C@H]1C=C2C=C[C@H](C)[C@H](CC[C@@H]3C[C@@H](O)CC(=O)O3)[C@H]2[C@@H](OC(=O)[C@@H](C)CCO)C1`, the half-maximal activity concentration (AC50) was 12.6 µM (active).
`c1ccc(-c2ccc3c(c2)c2c4n3CCN=C4CCC2)cc1`: the “activity, negative = inhibition” value was -17.2% (inactive).
Consider `N#CC(c1ccc(Cl)cc1)(c1ncc(C(F)(F)F)cc1Cl)N1CCOCC1` (stereo not given), for which the AC50 was 12.6 µM (active).
For `CC(=O)Oc1ccc2ccccc2c1C(NC(=O)Cc1ccccc1)c1ccc(Cl)cc1` (stereo not given), the AC50 was 8.91 µM (active).
In the case of `Cc1noc(NC(=O)Nc2ccccc2F)c1C#N`, the activity, negative = inhibition is -12.9% [at 11.4 µM] (inactive).
In the case of `COc1ccc2[nH]cc(CCNc3cc(-c4cccc(C#N)c4)ncn3)c2c1`, the AC50 is 3.98 µM (active).
Consider `COC(=O)[C@@H]1O[C@@H](c2c(OC)c(OC)c(C)c(OC)c2OC)[C@H](C)[C@@H](O)[C@@H]1C`, for which the activity, negative = inhibition was -7.25% [at 11.4 µM] (inactive).
On to `COC(=O)c1ccc(Oc2nc(N(C)C)nc(N3CCOCC3)n2)cc1`, for which the “activity, negative = inhibition” value was 14.7% [at 11.4 µM] (inactive).
In the case of `CCOc1ccc(OCCOc2ncnc3ccccc23)cc1`, the activity, negative = inhibition is -3.65% [at 2.29 µM] (inactive).
Take `CC12COC3(C(=O)Nc4nccs4)CC1CCC32C` (stereo not given): the AC50 was 14.1 µM (active).
On to `Clc1ccccc1C(Nc1ncccn1)Nc1ncccn1`, for which the “activity, negative = inhibition” value is 4.33% [at 11.4 µM] (inactive).
For the compound `Cc1ccc(S(=O)(=O)N[C@H]2COC(=O)C/C=C\[C@H](C)[C@@H](NS(=O)(=O)c3ccc(C)cc3)COC(=O)C/C=C\[C@@H]2C)cc1`, the AC50 was 3.98 µM (active).
As to `COc1ccc(-c2noc(CCCC(=O)NCCc3ccccc3)n2)cc1OC`, the AC50 is 11.2 µM (active).
In the case of `Cn1cnc([N+](=O)[O-])c1Sc1nc(N)nc2c1ncn2Cc1ccccc1`, the activity, negative = inhibition is -11.4% [at 11.4 µM] (inactive).
For the compound `O=[N+]([O-])c1nccn1C[C@H](O)CN1CCCCC1`, the activity, negative = inhibition was -20.2% [at 11.4 µM] (inactive).
For `Cc1cc(=O)[nH]c2c1c(C)nn2C1CCOC(C)(C)C1` (stereo not given), the “activity, negative = inhibition” value is 10.5% (inactive).
Take `COc1ccc(-n2nc3cc(C)c(NC(=S)NC(=O)c4ccccc4C)cc3n2)cc1`: the activity, negative = inhibition is -17.3% [at 11.4 µM] (inactive).
In the case of `COc1cccc(-c2cc(C(F)(F)F)nc(N3CCOCC3)n2)c1`, the AC50 was 28.2 µM (active).
In the case of `c1cc(-c2sc(-c3ccncc3)c(-c3ccncc3)c2-c2ccncc2)ccn1`, the AC50 is 0.316 µM (active).
Turning to `COc1ccc(Oc2ncc3nc(-c4cccs4)c(=O)n(Cc4cccc(OC)c4)c3n2)cc1`, the AC50 was 3.98 µM (active).
In the case of `COc1ccccc1Cn1nnc2c(=O)[nH]c(C3CCN(C(=O)c4ccc(C)cc4)CC3)nc21`, the half-maximal activity concentration (AC50) is 1.58 µM (active).
For the compound `O=C1N=C(N2CCOCC2)S/C1=C\C=C/c1ccccc1`, the “activity, negative = inhibition” value was -1.29% (inactive).
Turning to `CCCCOC(OCCCC)[C@H](O)CSc1ccc2ccccc2c1`, the AC50 was 5.01 µM (active).
Still for that read-out and setting: as for `c1cncc(-c2nnc3n2C2(CCCCC2)Cc2ccccc2-3)c1`, the figure is 1 µM (active).
As to `Cc1ccc(N(CC(N)=O)C2SC(=O)N(Cc3cccc(C(=O)O)c3)C2=O)cc1` (stereo not given), the “activity, negative = inhibition” value was 22.1% (inactive).
`COc1cccc(-c2nc(NCc3cccnc3)c3ccccc3n2)c1`: the AC50 is 2 µM (active).
`O=C1O[C@@H]([C@H](O)[C@H](O)[C@H](O)CO)[C@@H](O)[C@@H]1O`: the activity, negative = inhibition was -1% [at 11.4 µM] (inactive).
Still for that read-out and setting: as for `O=P(O)(O)O[C@@H]1O[C@H](CO)[C@@H](O)[C@H](O)[C@@H]1O`, the figure is -3.16% [at 11.4 µM] (inactive); as for `COc1ccc(NC(=O)c2cc3n(n2)C(C(F)(F)F)CC(c2ccc4c(c2)OCO4)N3)cc1OC` (stereo not given), -24.1% (inactive).
As for `Cc1ccc(/C=N/n2c(-c3cccs3)n[nH]c2=S)cc1`, the concentration at half-maximal activity (AC50) is 11.2 µM (active).
On to `COCCn1c(=O)c(-c2cn(C)c3ccccc23)nc2cnc(Oc3ccccc3)nc21`, for which the AC50 was 3.16 µM (active).
`CN1CCN(c2ncc3nc(-c4ccc(Cl)cc4)c(=O)n(CCC#N)c3n2)CC1`: the “activity, negative = inhibition” value was 10.9% (inactive).
For the compound `COc1ccc(CCN=CC2=C(O)CC(C)(C)CC2=O)cc1`, the AC50 is 14.1 µM (active).
Consider `N#Cc1ccc(C(c2nnnn2C2CCCC2)N2CCC(Cc3ccccc3)CC2)cc1` (stereo not given), for which the AC50 was 4.47 µM (active).
